This is a sample that favours compounds with a hit; in the whole collection about 3.1% have one here.
ASM inhibitor: Inhibitors of Secretory Acid Sphingomyelinase (S-ASM): qHTS | placental ASM, HMU-PC fluorogenic substrate, 60 min | Sphingomyelin phosphodiesterase (Homo sapiens), P17405 | 340,000 compounds, 0.006% hits | Potency, µM (highest dose often 57.5 µM), most hits filed as inhibitors
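Fluorescence read-out (Ex 386 nm, Em 447 nm) after stopping the reaction at pH 10. Enzyme: ASM from human placenta; substrate HMU-PC0, 9 uM final; 60 min, 37 °C. Compound preincubation 10 min, ambient temperature.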
TDP1 inh: qHTS Assay for Inhibitors of Tyrosyl-DNA Phosphodiesterase (TDP1); recombinant TDP1, AlphaScreen DNA substrate cleavage; Potency, µM (doses to about 130 µM), actives largely listed as inhibitors; 350,000 compounds, 0.28% hits; Tyrosyl-DNA phosphodiesterase 1 (Homo sapiens), Q9NUW8; AID 485290, 2010; further: nearly all actives have a fitted effect of over 40% in size
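Here, a 5' biotin and 3' phosphotyrosine-FITC DNA oligonucleotide reports Tdp1 activity: intact substrate bridges AlphaScreen beads, while cleavage leaves a 3' phosphate and drops signal. All incubations at room temperature.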
PLK1 PBD block: qHTS for Inhibitors of PLK1-PDB (polo-like kinase 1 - polo-box domain): Primary Screen; Plk1 PBD binding of FITC phosphopeptide, fluorescence polarization; Potency, µM, most hits filed as inhibitors; 360,000 compounds, 2.8% hits; AID 720504, 2013; further: series mostly up to about 57 µM; nearly all actives have a fitted effect of over 65% in size
Pin1 inhibitor: qHTS Assay to Find Inhibitors of Pin1. Potency, µM (doses to about 115 µM), hits mostly inhibitors. 390,000 compounds, 0.009% hits. Peptidyl-prolyl cis-trans isomerase NIMA-interacting 1 (Homo sapiens), Q13526. Pin1 FP peptide displacement, HiFluor488, 10 min. AID 504891, 2011; active means well fitted inhibition curve with a large enough effect in the polarisation, with a control signal flat, not every such curve was filed as active; inconclusive means small, poorly fitted or top-dose-only effect, or effect the other way, or a change in a side signal; inactive means no such curve, though single readings can be large or run the other way; the % refers to the polarisation
Target sequence (Q13526 whole entry, looked up): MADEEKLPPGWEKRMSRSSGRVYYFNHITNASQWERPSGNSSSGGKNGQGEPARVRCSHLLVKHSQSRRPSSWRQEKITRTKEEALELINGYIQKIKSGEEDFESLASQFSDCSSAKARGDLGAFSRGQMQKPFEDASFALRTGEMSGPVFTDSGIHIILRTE
Tb PFK inh: qHTS Assay to Find Inhibitors of T. brucei phosphofructokinase. ATP-dependent 6-phosphofructokinase (Trypanosoma brucei brucei), O15648. 330,000 compounds, 0.17% hits. T. brucei PFK, ADP-Glo luminescence. Potency, µM (doses to about 57.5 µM), usual class: inhibitors; further: nearly all actives have a fitted effect of over 60% in size
Target sequence (O15648 whole entry, looked up): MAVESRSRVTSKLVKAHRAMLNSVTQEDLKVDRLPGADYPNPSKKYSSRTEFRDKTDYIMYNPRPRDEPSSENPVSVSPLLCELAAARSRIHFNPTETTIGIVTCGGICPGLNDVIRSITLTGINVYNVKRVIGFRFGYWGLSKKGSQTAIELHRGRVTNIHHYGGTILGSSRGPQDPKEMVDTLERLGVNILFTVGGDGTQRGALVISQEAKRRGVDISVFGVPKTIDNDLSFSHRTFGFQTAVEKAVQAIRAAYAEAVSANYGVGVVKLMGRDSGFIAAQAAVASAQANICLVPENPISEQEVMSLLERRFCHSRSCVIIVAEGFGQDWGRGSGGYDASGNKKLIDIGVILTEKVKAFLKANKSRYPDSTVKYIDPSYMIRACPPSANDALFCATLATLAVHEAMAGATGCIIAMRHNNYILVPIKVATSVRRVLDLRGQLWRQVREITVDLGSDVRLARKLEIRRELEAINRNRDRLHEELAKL
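In TEA buffer at pH 8.0 with 5 mM MgCl2, enzyme (1.25 nM) converted F6P (0.5 mM) and ATP (0.1 mM) for 45 min at room temperature. ADP product was read by luciferase luminescence.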
VDR inh: Inhibitors of the vitamin D receptor (VDR): qHTS | Vitamin D3 receptor (Homo sapiens), P11473 | VDR-SRC2-3 peptide fluorescence polarization, 2 h | Potency, µM, usual class: inhibitors | 400,000 compounds, 0.93% hits | AID 504847, 2011
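Fluorescence polarization assay of small-molecule disruption of VDR binding to coregulator peptide SRC2-3. Compounds and controls pin-transferred, then read after 2 h incubation at ambient room temperature.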
A number is an active result; i = inactive; ? = inconclusive; nt = no result given. Unless noted, the call rests on the fitted dose curve; in most records, active means well fitted curve in the direction sought with a large enough effect; inconclusive means small, poorly fitted or top-dose-only effect, or another doubt; inactive means no such curve, though single readings can be large; an effect the other way counts as inactive or inconclusive.

SMILES	ASM inhibitor	TDP1 inh	PLK1 PBD block	Pin1 inhibitor	Tb PFK inh	VDR inh
COc1ccc(C(=O)Nc2nc3n(n2)C(c2ccc(F)cc2)C=C(c2ccc(Cl)cc2)N3)cc1 (stereo unspecified)	nt	i	nt	i	nt	i
O=C(O)c1cccc(S(=O)(=O)NCCc2ccccc2)c1	i	i	30µM	i	i	i
O=C(CCS(=O)(=O)c1nc(-c2ccc3c(c2)OCO3)cc(C(F)(F)F)n1)Nc1ccccc1C(F)(F)F	nt	i	nt	i	nt	?
CC(C)(C)NC(=O)C(c1ccc(F)cc1)N(CCc1ccccc1)C(=O)c1ccn[nH]1 (stereo unspecified)	i	i	27µM	i	i	i
CC1=C(c2ccc(C(C)C)cc2)S(=O)(=O)N=C1N1CCN(c2ccccc2F)CC1	nt	i	nt	i	nt	i
O=C(CCC(=O)N/N=C/c1ccc(Br)s1)NCc1ccccc1	i	i	i	i	i	i
COc1cccc(Cn2c(CNC(=O)CCc3ccccc3)nc3cccnc32)c1	nt	i	nt	i	nt	i
O=C([O-])[C@@H]1[O][Sb+]([O][Sb+]2[O][C@H]([C@H](O)CO)[C@H](O)[C@H](C(=O)[O-])[O]2)[O][C@H]([C@H](O)CO)[C@@H]1O	nt	i	nt	nt	nt	i
CCc1nnc(NS(=O)(=O)c2ccc(NC(=S)NC(=O)/C=C/c3ccc([N+](=O)[O-])cc3)cc2)s1	i	i	i	i	i	i
CCOC(=O)c1ccc(CN(Cc2ccccc2)S(=O)(=O)c2ccc(C)cc2)cc1	nt	i	nt	i	nt	i
Cc1ccnc(NC(c2ccsc2)c2ccc3ccc(C)nc3c2O)c1 (stereo unspecified)	i	i	2.99µM	i	i	39.8µM
COc1ccc2c(=O)c(C)c(-c3ccccc3)oc2c1CN(C)C	nt	nt	nt	nt	nt	i
CO/N=C/C(=N\Nc1ccccc1)C(=O)c1ccccc1	i	i	24µM	i	i	i
CNC(=O)Cn1c(=O)c2cccn2c2ccc(F)cc21	nt	i	nt	i	nt	i
Cc1ccccc1NC(=O)CSc1[nH]c(=O)cc(C)c1C#N	i	i	21.2µM	?	i	i
c1ccc(Cc2nnc3sc(-c4ccco4)nn23)cc1	i	i	21µM	i	i	?
CN(C)CCNc1ccc2nnn3c4ccc(O)cc4c(=O)c1c23	i	nt	i	i	nt	i
c1ccc(CNc2ncnc3ccc(-c4ccoc4)cc23)cc1	nt	nt	nt	nt	nt	25µM
O=C1/C(=C\c2ccccc2)CN(C(=O)CCN2CCCCC2)C/C1=C/c1ccccc1	i	nt	?	i	nt	32µM
C=CC(C)=C[C@@]1(C)SC(=O)C(C)=C1O	nt	nt	nt	nt	nt	i
CCOc1ccc(CCNC(=O)c2cn(CC)c3ccc(S(=O)(=O)N4CCc5ccccc5C4)cc3c2=O)cc1OCC	nt	i	nt	i	nt	i
CCN(CC)S(=O)(=O)c1cc(NC(=O)NCCCl)ccc1C	i	nt	i	i	i	i
CCc1ccc(-c2nc(CS(=O)CC(=O)NC3CCCCCC3)c(C)o2)cc1 (stereo unspecified)	i	i	30µM	i	i	i
COc1cc(NS(=O)(=O)c2ccc(NC(=S)NC(=O)/C=C/c3ccc(OC)c(OC)c3)cc2)ncn1	i	nt	13.4µM	i	i	i
c1ccc(CNc2ccnc(-c3ccoc3)n2)cc1	nt	i	nt	nt	nt	79µM
Cc1cc2c(s1)c1cnn(CC(=O)N3CCOCC3)c(=O)c1n2C	nt	i	nt	?	nt	i
CCc1cnc2c(c1SCC(=O)c1ccc(OC)cc1)c(=O)n(C)c(=O)n2C	nt	i	nt	i	nt	i

High-throughput results: PubChem, National Center for Advancing Translational Sciences (NCATS)
